Test [1] has as its target Sphingosine kinase 1 (Homo sapiens) (UniProt Q9NYA1). The conditions noted are these: at 1 µM.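 Further: mean SPHK1 inhibition value reported from the GSK PKIS kinase panel screen.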
In test [2] the target is T1, Sphingosine kinase 2 (Homo sapiens) (UniProt Q9NRA0).
T1 sequence (whole entry): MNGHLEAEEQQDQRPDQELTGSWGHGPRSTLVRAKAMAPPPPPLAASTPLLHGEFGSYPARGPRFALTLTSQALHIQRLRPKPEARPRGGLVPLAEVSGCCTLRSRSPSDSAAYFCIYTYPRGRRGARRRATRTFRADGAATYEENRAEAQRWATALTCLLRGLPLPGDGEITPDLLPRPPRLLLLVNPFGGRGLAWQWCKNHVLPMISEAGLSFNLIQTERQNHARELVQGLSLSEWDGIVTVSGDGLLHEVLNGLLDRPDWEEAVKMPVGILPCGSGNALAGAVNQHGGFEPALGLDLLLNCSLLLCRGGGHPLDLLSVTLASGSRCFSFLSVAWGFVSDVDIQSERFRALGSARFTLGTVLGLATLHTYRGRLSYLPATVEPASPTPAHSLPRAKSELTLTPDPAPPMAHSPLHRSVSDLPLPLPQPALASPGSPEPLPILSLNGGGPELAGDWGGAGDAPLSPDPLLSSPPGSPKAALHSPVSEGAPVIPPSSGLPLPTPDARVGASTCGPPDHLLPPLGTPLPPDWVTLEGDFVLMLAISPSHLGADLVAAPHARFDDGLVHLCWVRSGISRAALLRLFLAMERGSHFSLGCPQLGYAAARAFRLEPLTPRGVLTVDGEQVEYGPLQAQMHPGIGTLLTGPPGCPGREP
As to conditions: at 0.1 µM.

The target in test [3] is T1, Sphingosine kinase 2 (Homo sapiens). The conditions noted are these: at 1 µM.
In test [4] the target is Casein kinase II subunit alpha (Homo sapiens) (UniProt P68400). The conditions noted are these: at 0.1 µM.
Chain of Casein kinase II subunit alpha (Homo sapiens) (P68400 whole entry, looked up): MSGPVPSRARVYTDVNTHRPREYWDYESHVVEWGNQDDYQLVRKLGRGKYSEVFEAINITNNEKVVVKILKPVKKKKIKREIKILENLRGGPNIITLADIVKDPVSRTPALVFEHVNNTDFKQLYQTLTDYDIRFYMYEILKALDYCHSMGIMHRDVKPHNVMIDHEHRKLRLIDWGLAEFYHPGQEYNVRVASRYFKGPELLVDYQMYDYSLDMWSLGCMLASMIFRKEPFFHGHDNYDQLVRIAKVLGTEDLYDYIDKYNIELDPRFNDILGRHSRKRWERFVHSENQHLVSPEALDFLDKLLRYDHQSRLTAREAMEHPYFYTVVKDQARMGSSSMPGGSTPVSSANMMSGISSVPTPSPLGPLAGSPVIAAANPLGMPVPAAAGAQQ
The target is the same in test [5]. The conditions noted are these: at 1 µM.
Test [6] addresses T2, Inhibitor of nuclear factor kappa-B kinase subunit alpha (Homo sapiens) (UniProt O15111).
T2 sequence (whole entry): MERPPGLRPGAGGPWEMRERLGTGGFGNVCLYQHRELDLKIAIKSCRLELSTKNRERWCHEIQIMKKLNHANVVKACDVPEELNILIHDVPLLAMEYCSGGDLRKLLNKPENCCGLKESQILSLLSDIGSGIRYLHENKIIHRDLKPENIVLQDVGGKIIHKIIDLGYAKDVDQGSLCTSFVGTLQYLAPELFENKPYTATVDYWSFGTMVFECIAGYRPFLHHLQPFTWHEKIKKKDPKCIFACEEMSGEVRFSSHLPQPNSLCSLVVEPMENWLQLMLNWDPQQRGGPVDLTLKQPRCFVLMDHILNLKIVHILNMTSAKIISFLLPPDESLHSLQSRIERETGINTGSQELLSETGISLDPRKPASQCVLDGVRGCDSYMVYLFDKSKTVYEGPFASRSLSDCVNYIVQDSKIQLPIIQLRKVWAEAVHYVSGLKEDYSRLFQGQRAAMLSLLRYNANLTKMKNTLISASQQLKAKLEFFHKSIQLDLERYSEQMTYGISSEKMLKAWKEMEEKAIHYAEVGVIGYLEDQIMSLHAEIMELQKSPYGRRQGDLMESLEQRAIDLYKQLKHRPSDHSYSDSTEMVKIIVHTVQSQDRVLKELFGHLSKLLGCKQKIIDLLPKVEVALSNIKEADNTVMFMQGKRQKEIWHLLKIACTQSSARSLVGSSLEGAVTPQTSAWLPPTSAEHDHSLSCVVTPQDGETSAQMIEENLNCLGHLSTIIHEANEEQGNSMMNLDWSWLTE
As to conditions: at 0.1 µM.

Test [7] concerns the target T2, Inhibitor of nuclear factor kappa-B kinase subunit alpha (Homo sapiens). As to conditions: at 1 µM.
The target of test [8] is T3, Inhibitor of nuclear factor kappa-B kinase subunit beta (Homo sapiens) (UniProt O14920).
T3 sequence (whole entry): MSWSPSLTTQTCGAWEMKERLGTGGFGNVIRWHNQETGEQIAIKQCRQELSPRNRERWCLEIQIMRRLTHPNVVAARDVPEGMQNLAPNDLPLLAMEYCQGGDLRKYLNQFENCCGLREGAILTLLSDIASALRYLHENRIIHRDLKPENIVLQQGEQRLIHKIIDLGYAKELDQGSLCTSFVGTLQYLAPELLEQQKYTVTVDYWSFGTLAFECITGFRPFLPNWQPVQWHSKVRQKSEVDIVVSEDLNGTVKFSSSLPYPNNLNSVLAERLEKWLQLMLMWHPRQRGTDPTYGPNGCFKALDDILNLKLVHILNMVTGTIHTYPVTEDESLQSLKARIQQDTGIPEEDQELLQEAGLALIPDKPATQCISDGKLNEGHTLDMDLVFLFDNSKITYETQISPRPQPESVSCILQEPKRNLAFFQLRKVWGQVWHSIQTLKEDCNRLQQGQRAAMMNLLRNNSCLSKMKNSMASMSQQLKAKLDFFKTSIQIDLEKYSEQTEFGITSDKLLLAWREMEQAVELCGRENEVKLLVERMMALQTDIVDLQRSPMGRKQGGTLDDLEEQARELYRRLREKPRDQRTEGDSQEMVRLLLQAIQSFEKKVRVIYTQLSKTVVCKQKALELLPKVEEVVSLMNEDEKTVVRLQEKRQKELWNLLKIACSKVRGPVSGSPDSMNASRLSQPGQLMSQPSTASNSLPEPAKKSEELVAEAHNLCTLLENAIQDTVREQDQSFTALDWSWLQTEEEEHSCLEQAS
As to conditions: at 0.1 µM.

The target of test [9] is T3, Inhibitor of nuclear factor kappa-B kinase subunit beta (Homo sapiens). The conditions noted are these: at 1 µM.
Test [10] addresses T4, Inhibitor of nuclear factor kappa-B kinase subunit epsilon (Homo sapiens) (UniProt Q14164).
T4 sequence (whole entry): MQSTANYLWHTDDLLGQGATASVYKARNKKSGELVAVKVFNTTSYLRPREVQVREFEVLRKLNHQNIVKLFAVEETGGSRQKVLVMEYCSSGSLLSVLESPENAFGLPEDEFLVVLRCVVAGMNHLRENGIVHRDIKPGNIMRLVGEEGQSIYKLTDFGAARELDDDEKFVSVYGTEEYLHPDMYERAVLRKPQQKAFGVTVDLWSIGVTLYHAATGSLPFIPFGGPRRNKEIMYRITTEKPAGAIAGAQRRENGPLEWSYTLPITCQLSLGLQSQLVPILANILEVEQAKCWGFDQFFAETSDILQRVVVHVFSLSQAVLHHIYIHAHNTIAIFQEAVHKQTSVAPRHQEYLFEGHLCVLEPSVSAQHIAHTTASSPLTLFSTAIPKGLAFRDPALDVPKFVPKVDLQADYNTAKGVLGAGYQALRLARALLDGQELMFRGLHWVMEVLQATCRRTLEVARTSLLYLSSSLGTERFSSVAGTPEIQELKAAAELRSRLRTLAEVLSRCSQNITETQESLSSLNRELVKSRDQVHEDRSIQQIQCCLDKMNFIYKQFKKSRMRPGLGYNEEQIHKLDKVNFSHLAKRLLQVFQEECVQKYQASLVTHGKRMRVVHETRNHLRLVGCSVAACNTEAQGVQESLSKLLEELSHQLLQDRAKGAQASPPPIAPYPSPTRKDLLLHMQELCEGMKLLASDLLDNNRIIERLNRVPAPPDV
As to conditions: at 0.1 µM.

Test [11] concerns the target T4, Inhibitor of nuclear factor kappa-B kinase subunit epsilon (Homo sapiens). As to conditions: at 1 µM.
For test [12], the target named is T5, Serine/threonine-protein kinase Nek1 (Homo sapiens) (UniProt Q96PY6).
T5 sequence (whole entry): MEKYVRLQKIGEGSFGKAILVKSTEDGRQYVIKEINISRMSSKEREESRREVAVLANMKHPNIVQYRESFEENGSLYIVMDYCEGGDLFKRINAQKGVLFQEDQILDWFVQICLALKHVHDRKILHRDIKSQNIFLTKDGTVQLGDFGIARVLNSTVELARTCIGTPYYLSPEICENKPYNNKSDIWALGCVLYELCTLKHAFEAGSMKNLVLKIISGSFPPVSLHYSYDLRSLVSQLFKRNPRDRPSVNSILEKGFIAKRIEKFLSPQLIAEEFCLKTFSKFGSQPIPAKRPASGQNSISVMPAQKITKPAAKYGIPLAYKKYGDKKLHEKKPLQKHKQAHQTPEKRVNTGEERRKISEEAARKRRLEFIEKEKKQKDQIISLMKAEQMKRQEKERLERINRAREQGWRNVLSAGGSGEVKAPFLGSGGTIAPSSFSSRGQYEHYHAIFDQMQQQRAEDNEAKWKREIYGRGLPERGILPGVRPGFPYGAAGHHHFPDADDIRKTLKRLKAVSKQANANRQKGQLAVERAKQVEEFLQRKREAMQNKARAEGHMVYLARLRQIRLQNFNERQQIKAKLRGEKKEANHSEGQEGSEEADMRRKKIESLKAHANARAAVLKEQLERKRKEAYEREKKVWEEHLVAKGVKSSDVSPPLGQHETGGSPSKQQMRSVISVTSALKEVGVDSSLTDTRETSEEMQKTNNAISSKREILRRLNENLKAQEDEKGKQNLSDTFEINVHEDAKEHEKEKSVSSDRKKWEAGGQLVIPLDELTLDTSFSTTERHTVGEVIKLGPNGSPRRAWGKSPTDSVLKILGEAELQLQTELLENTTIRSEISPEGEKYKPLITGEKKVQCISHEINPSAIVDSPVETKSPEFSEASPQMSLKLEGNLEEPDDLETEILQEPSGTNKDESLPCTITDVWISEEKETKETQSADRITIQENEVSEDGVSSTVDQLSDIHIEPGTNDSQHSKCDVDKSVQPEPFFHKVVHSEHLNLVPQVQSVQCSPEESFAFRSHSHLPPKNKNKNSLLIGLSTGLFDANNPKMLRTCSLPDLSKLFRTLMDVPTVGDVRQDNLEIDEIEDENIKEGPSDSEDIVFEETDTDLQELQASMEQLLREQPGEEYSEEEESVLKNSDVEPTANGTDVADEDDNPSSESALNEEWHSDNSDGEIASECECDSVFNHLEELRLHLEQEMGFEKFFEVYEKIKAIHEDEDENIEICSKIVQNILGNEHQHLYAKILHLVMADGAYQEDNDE
As to conditions: at 0.1 µM.

Test [13] deals with T5, Serine/threonine-protein kinase Nek1 (Homo sapiens). The conditions noted are these: at 1 µM.
The target in test [14] is T6, Serine/threonine-protein kinase Nek2 (Homo sapiens) (UniProt P51955).
T6 sequence (whole entry): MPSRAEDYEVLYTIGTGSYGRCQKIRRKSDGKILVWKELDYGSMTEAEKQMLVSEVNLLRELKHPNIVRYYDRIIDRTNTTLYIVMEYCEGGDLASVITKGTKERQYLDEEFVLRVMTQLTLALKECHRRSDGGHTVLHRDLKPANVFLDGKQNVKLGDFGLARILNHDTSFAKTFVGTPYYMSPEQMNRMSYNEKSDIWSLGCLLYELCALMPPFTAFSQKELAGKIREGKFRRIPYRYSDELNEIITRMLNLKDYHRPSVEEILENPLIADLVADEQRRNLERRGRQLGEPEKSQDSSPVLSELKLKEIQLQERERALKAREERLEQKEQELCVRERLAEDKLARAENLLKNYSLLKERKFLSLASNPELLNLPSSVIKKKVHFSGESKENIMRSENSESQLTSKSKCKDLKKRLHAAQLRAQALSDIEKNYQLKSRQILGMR
The conditions noted are these: at 0.1 µM.

Test [15] has as its target T6, Serine/threonine-protein kinase Nek2 (Homo sapiens). As to conditions: at 1 µM.
Test [16] addresses Serine/threonine-protein kinase Nek6 (Homo sapiens) (UniProt Q9HC98). The conditions noted are these: at 0.1 µM.
Test [17] shares this target. The conditions noted are these: at 1 µM.
Test [18] concerns the target Serine/threonine-protein kinase Nek7 (Homo sapiens) (UniProt Q8TDX7). The conditions noted are these: at 0.1 µM.
For test [19] the target is unchanged. The conditions noted are these: at 1 µM.
Test [20] deals with T7, Serine/threonine-protein kinase Nek9 (Homo sapiens) (UniProt Q8TD19).
T7 sequence (whole entry): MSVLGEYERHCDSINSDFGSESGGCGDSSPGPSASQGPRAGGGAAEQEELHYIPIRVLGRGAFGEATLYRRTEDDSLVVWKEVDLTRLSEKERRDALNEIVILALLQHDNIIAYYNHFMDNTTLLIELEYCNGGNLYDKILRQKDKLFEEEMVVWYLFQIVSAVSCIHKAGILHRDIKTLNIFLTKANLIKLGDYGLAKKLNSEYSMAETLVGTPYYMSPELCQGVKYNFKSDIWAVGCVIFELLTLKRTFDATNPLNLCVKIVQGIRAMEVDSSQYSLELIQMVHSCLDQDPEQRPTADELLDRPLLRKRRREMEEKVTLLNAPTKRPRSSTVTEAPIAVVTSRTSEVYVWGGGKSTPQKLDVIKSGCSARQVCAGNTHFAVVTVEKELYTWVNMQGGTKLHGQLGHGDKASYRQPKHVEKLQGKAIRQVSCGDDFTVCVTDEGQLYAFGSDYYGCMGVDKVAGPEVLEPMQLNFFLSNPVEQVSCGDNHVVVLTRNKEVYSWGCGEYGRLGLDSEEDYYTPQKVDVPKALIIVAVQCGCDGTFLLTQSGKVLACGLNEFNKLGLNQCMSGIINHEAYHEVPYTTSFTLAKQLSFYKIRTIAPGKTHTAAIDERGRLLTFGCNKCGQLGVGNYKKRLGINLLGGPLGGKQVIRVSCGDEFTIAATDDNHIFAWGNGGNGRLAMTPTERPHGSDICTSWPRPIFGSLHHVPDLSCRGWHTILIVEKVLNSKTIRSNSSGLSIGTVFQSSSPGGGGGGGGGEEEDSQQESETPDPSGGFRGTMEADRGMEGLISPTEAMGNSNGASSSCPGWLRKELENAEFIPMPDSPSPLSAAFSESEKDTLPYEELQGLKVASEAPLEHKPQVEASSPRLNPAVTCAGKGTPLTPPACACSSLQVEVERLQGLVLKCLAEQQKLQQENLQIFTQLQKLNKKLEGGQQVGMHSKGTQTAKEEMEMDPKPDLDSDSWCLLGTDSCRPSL
The conditions noted are these: at 0.1 µM.

Chain of Serine/threonine-protein kinase Nek6 (Homo sapiens) (Q9HC98 whole entry): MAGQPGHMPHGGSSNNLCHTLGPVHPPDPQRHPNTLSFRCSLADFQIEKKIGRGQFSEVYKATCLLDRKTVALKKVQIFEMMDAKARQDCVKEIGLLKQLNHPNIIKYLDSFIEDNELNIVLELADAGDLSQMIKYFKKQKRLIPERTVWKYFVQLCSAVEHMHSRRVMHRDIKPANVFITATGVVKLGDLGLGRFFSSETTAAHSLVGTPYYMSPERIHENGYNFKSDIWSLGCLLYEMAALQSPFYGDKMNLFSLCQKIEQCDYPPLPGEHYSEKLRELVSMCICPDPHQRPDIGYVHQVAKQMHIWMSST
Chain of Serine/threonine-protein kinase Nek7 (Homo sapiens) (Q8TDX7 whole entry, looked up): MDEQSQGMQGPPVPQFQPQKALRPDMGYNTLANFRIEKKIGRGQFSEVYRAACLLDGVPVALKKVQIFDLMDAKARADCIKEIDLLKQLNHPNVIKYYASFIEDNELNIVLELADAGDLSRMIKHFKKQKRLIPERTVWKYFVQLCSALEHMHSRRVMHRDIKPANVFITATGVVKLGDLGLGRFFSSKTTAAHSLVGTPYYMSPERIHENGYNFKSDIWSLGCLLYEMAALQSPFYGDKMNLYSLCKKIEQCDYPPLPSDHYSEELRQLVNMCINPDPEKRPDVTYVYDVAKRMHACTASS
Chain of Sphingosine kinase 1 (Homo sapiens) (Q9NYA1 whole entry): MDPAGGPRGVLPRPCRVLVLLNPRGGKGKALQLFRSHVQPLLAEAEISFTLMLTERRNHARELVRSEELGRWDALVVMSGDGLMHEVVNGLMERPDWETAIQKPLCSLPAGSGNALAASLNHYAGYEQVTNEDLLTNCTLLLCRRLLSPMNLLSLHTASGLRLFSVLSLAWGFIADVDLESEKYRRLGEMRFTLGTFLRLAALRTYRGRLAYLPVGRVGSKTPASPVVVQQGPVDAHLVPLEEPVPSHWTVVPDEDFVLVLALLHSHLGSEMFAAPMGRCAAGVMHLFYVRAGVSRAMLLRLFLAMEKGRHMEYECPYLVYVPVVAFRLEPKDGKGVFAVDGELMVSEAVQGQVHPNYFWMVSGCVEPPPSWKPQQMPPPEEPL

One may read the inhibition as the relative decrease from the control value, in per cent. On to `CCn1c(-c2nonc2N)nc2ccccc21`, for which the inhibition is 1.74% in test [1]; 13.1% in test [2]; -0.24% in test [3]; 0.89% in test [4]; -1.31% in test [5]; -3.92% in test [6]. The inhibition in test [7] was -1.19%; in test [8], 2.35%; in test [9], -1%; in [10] it was 2.9%; in test [11], 1.58%; in test [12], 2.18%. Also, the inhibition in test [13] was 2.6%; in test [14], 3.43%; in test [15], 4.15%; in test [16] it was 5.78%; in [17] it was 0.38%; in test [18] it was 2.9%. Also, the inhibition is 4.22% in test [19] and 0.97% in [20].

The record behind these values is ChEMBL document CHEMBL1961873, “Compounds: GSK PKIS; Assays: Nanosyn kinase panel” (2012).
